Data on 40 compounds can be found in PubChem BioAssay (EPA / NIEHS).

Results filed as inconclusive are left out. Calls of active or inactive are those of the source. How the source made its calls: active means hit-call score of the fitted dose curve at least 0.9, where 1 is the maximum; inconclusive means response in the unintended direction; inactive means score below 0.9.

Chain of Estrogen receptor (Homo sapiens) (P03372 whole entry, looked up, the tested form may be a part): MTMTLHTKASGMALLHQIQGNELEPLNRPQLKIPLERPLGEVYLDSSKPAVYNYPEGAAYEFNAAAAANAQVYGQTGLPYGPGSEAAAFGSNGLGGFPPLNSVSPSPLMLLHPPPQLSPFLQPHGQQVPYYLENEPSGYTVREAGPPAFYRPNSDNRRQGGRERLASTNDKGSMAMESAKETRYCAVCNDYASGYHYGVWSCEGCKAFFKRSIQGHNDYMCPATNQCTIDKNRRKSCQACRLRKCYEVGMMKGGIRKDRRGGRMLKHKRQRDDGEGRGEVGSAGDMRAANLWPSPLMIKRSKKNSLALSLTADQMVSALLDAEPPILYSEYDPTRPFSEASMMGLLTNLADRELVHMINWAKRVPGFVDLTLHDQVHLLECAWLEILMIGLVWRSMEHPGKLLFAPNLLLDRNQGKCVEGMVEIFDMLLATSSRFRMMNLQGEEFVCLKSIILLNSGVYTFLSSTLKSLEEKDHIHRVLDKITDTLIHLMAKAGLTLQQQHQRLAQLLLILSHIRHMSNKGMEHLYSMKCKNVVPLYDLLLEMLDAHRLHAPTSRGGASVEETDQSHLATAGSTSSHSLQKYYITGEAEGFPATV

The target of the assay is Estrogen receptor (Homo sapiens) (UniProt P03372). Nature of the assay: ATG_ERa_TRANS: Attagene TRANS-FACTORIAL HepG2 Assay for human Estrogen Receptor alpha (ERa) (AID 2282970). The following applies: HepG2 Attagene TRANS ERa GAL4 reporter, mRNA. Here is the method:
ATG_TRANS is a cell-based, multiplexed-readout assay that uses HepG2, a human liver cell line, with measurements taken at 24 hours after chemical dosing in a 24-well plate.ATG_ERa_TRANS is one of 30 assay component(s) measured or calculated from the ATG_TRANS assay. It is designed to make measurements of mRNA induction, a form of inducible reporter, as detected with fluorescence intensity signals by Reverse transcription polymerase chain reaction (RT-PCR) and Capillary electrophoresis technology.Data from the assay component ATG_ERa_TRANS was analyzed into 1 assay endpoint. This assay endpoint, ATG_ERa_TRANS, was analyzed in the positive analysis fitting direction relative to DMSO as the negative control and baseline of activity. Using a type of inducible reporter, measures of mRNA for gain-of-signal activity can be used to understand the reporter gene at the transcription factor-level as they relate to the gene ESR1. Furthermore, this assay endpoint can be referred to as a primary readout, because this assay has produced multiple assay endpoints where this one serves a reporter gene function. To generalize the intended target to other relatable targets, this assay endpoint is annotated to the nuclear receptor intended target family, where the subfamily is steroidal.
Human liver HepG2 cells are transiently transfected with multiple reporter transcription units (MRTUs) in 6-well plates using FuGene 6 reagent (Roche; 3 ml FuGene/1 mg DNA). The MRTU constructs are regulated by a cis-regulating element (promoter). […] A major difference between the CIS and TRANS system is that in CIS activities of endogenous TFs are measured, whereas the TRANS assay evaluates changes in activities of exogenous, chimeric NR-Gal4 proteins. […] At the end of 24 hour incubation, total RNA was isolated using TriZol reagent (Invitrogen). The isolated RNA is then reverse-transcribed using oligo(dT) primer and Mo-MLV reverse transcriptase (Invitrogen) with DNAse I (Ambion) treatment for 30 min. The one-tenth of the produced cDNA was amplified by PCR using Taq DNA polymerase (Invitrogen) and two reporter sequence-specific primers. The PCR products were fluorescently labeled by primer extension with 6-arboxyfluorescein (6-FAM) 5'-labeled reporter sequence-specific primer (2 min at 95 C, 20 s at 68 C and 10 min at 72 C) and these products were digested with 5U of HpaI (New England Biolabs) for 2h at 37 C. […] The raw capillary electrophoresis data was processed using Attagraph software (Attagene).
In the case of `CCCCCC(=O)O`, the outcome was inactive.
Regarding `C=CCc1ccc(O)c(OC)c1`, the concentration at half-maximal activity (AC50) was 41.4 µM (active).
The same measure, in the same setting: as for `C=CCOC(=O)c1ccccc1C(=O)OCC=C`, the figure is 76.7 µM (active).
On to `Nc1nc(N)c2nc(CNc3ccc(C(=O)N[C@@H](CCC(=O)O)C(=O)O)cc3)cnc2n1`, for which the call was inactive.
As for `CC(=O)C(C)=CC1C(C)=CCCC1(C)C` (stereo not given), the AC50 is 29.8 µM (active).
Same read-out and setting: the result for `Oc1ccc2c(c1)OC[C@@H](N1CCC(O)(c3ccc(F)cc3)CC1)[C@H]2O` reads 6.61 µM (active).
For the compound `O=C(OCCCCCOC(=O)c1ccccc1)c1ccccc1`, the compound was called inactive.
`Cc1cccc([N+](=O)[O-])c1C`: the AC50 was 44.3 µM (active).
Turning to `CCCCCCCCCCO`, the call was inactive.
Consider `CC=Cc1ccc(O)c(OC)c1`, for which the result was inactive.
On the same count and under the same terms, as for `Cc1ccccc1Cl`, the entry is “inactive”.
Still for that read-out and setting: the result for `CCCCCCCC=O` reads “inactive”.
Still for that read-out and setting: the result for `CNCc1cc(F)ccc1Oc1ccc(Cl)c(Cl)c1` reads “inactive”; that for `Cc1nc(-c2ccc3c(c2)CCN(CCC2CCC(NC(=O)/C=C/c4ccc(F)cc4)CC2)CC3)no1` (stereo not given), “inactive”.
Consider `CC(C)c1ccc(C(=O)N=C(N)N)cc1S(C)(=O)=O`, for which the AC50 is 68.6 µM (active).
`Cc1ccc(C(C)C)c(O)c1`: the AC50 is 46.1 µM (active).
On to `CCCCN(CCCC)CCCC`, for which the compound was classed as inactive.
On the same count and under the same terms, the result for `CCCCCCCCCCCCCCCC` reads “inactive”.
As to `CCCc1cc(=O)[nH]c(=S)[nH]1`, the AC50 is 8.12 µM (active).
Same read-out and setting: the result for `O=c1[nH]cc(F)c(=O)[nH]1` reads 26.1 µM (active).
As for `Cc1cc(NC(=O)C(=O)O)cc(C)c1Oc1ccc(O)c2c1CCC2`, the result was inactive.
Still for that read-out and setting: as for `CN1CCCC1=O`, the entry is “inactive”; as for `CC(=O)OC/C=C(\C)CCC=C(C)C`, “inactive”; as for `NCCO`, “inactive”.
Still for that read-out and setting: as for `CCOC(=O)C(C)(C)Oc1ccc(Cl)cc1`, the entry is “inactive”.
Consider `CC1=C(/C=C/C(C)=C/C=C/C(C)=C/CO)C(C)(C)CCC1`, for which the AC50 was 4.28 µM (active).
Consider `CC(=O)Oc1ccccc1C(=O)O`, for which the outcome was inactive.
For `CCCCC(CC)COC(=O)CC(C(=O)OCC(CC)CCCC)S(=O)(=O)O` (stereo not given), the compound was called inactive.
As for `Cc1cccc(C)c1O`, the AC50 was 31.9 µM (active).
Same read-out and setting: as for `O=c1c(O)c(-c2ccc(O)c(O)c2)oc2cc(O)cc(O)c12`, the figure is 14.9 µM (active).
For `Nc1ccc(S(=O)(=O)c2ccc(N)cc2)cc1`, the compound was called inactive.
Still for that read-out and setting: as for `Cc1ccc(Cl)cc1`, the entry is “inactive”.
For the compound `CCOc1ccc2c(c1)C(C)=CC(C)(C)N2`, the AC50 was 40.7 µM (active).
Consider `CN1CCN(Cc2cc(-c3ccc4[nH]c(=O)oc4c3)co2)[C@@H](c2ccc(F)cc2)C1`, for which the call was inactive.
Still for that read-out and setting: the result for `O=C(O)Cc1ccccc1Nc1c(Cl)cccc1Cl` reads “inactive”.
Turning to `CCCCCCCCCCCCCCCCCC(=O)O`, the AC50 was 25.9 µM (active).
On to `CCCCOC(=O)CCCCCCCCC(=O)OCCCC`, for which the compound was classed as inactive.
On the same count and under the same terms, as for `Nc1ccccc1N`, the entry is “inactive”; as for `COc1cccc2c1C(=O)c1c(O)c3c(c(O)c1C2=O)C[C@@](O)(C(=O)CO)C[C@@H]3O[C@H]1C[C@H](N)[C@H](O)[C@H](C)O1`, “inactive”; as for `NS(=O)(=O)c1cc2c(cc1Cl)NCNS2(=O)=O`, “inactive”.

One may read the AC50 as the midpoint of the concentration-response curve, whichever way the signal moves.
